Measured values as given in the OligoGym collection.

target: APOL1; assay: pooled miR-30 sensor sort-seq; sequence = guide strand; conditions: shRNA
Further: reference of the scale not given here.

Sequence | sensor-assay potency score (higher = more potent)
TTTGAGGATCTCCAGTATCTGT | -1.27
TTGTCTTTCATGATCATTTGTC | 0.325
TTTGTTGCACCCTCGCTCCAGC | -0.393
TTCATTAACCCTCTCCACCTGT | -0.144
TATCCAACTGTTCTAACTCTTG | -1.08
TTTTGTTGCACCCTCGCTCCAG | -0.279
TAACTCTTGGGCTTTCTCCATT | -0.755
TCAAGCTCACTTTTCAACCGAG | -0.112
TTAGTCTAAAGTAAACTGCTTC | -0.132
TTGTCTTGCAAGGTTGTCCAGA | -0.407
TAGCTTCTCCTCCAGCTCCTGA | -0.925
TATCGTGCCAGTTTTTGTCTTT | -0.367

target: APTX; assay: as above; conditions: shRNA

Sequence | sensor-assay potency score (higher = more potent)
TGGAAGTCTGATTCGCTGGTGC | -0.603
TTGCTGTCGAGAACATTTCTTA | -0.631
TCAGTGATCTTGGTCTCTGGGC | -0.249
TTATCAGTGATCTTGGTCTCTG | -0.647
TATAGAATCACTGTTGCCTGAT | 0.198
TTTCTTATCAGTGATCTTGGTC | -0.281
TATCAGTGATCTTGGTCTCTGG | -0.564

target: ARF4; assay: as above; conditions: shRNA

Sequence | sensor-assay potency score (higher = more potent)
TATCTTGACCACCAACATCCCA | -1.07
TTCTGTTACGAAGAGACTGAAG | -1.25
TTATACAGAATGGTTGTCTTGC | 0.842
TTGTGTTGCACAAGTGGCTTGA | 0.462
TTCCACATTAAAACCAATGGTA | -0.547
AATTTTGTTGTAACAAGCCTAG | -0.535
TACCACAAAAATAAGACCCTGG | 0.855
TTTGTTTGCAAAAAGTAGCAGC | -0.61
TACTGTGAAACAAATGTTCTTA | 0.474
TTCTATCTTGACCACCAACATC | -1.78
ATCTTGACCACCAACATCCCAT | -0.565
TTATCAAACATGTCCTTGGTTA | -0.479
TTGTCTTGCCAGCAGCATCCAA | -0.778
AATTTTATCAAACATGTCCTTG | -0.486
TACAGAATGGTTGTCTTGCCAG | -0.56
TAATTCTATCTTGACCACCAAC | -1.26
TAATTTTGTTGTAACAAGCCTA | -0.0701
TTTCACGATCGTTGCTATCTAC | 0.0471
TTGACAGCCAGTCAAGTCCTTC | -0.84
